TDP1 block – inhibitors of human tyrosyl-DNA phosphodiesterase TDP1; Q9NUW8; Potency, µM (top dose mostly 130 µM), without a hit: top-dose activity change, negative = inhibition, usual class: inhibitors; hit rate 0.28% among 350,000; recombinant TDP1, AlphaScreen DNA substrate cleavage; note: % is set by controls: 0 for no effect and ±100 for the full control effect; nearly all actives have a fitted effect of over 40% in size
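Signal: AlphaScreen proximity between streptavidin donor and anti-FITC acceptor beads on intact substrate. Reaction: Tdp1 1 nM, substrate 15 nM final, 5 min RT after 15 min compound preincubation.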
DT40 TDP1 no CPT – qHTS for Inhibitors of human tyrosyl-DNA phosphodiesterase 1 (TDP1): qHTS in cells in absence of CPT | DT40 Tdp1-/- hTDP1 cells, no CPT, ATP luminescence, 48 h | Potency, µM (doses to about 46.2 µM), for the others: at the highest dose activity change, negative = growth inhibition, most hits filed as inhibitors | hit rate 15% among 420,000 | AID 686978, 2013; note: % is set by controls: 0 for no effect and ±100 for the full control effect; nearly all actives have a fitted effect of over 55% in size
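Growth kinetics read by CellTiter-Glo luminescence after ≥48 hr at 37 °C. Cells: DT40 Tdp1-/- stably carrying human TDP1, 400 per well, compound exposure in the absence of CPT (DMSO vehicle).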
ClpP mod – qHTS Assay for Activators of ClpP | purified B. subtilis ClpP, FRET peptide cleavage, 20 min | AID 651965, 2013 | ATP-dependent Clp protease proteolytic subunit (Bacillus subtilis (strain 168)), P80244 | Potency, µM (titrated, usually from 57.5 µM), for inactives: at the top dose activity change, negative = active | hit rate 1.9% among 340,000; active = well fitted falling curve with a large enough effect; inconclusive = small, poorly fitted or top-dose-only effect; inactive = no such curve, though single readings can be large or run the other way; note: the source files actives as falling curves though it sought activators and does not explain the sign; nearly all actives have a fitted effect of over 65% in size
Target sequence (P80244 whole entry, looked up): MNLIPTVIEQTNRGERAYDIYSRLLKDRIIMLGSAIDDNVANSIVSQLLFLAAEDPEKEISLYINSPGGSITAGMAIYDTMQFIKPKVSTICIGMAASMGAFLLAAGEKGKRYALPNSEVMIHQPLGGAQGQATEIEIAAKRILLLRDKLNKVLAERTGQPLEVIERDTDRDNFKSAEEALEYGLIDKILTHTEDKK
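Purified B. subtilis ClpP, 10 microg/mL final in Tris/HCl pH8 with KCl, BSA, glycerol and Tween-20, cleaved an Abz/nitrotyrosine-quenched decapeptide. Fluorescence (ex 320, em 430) was read at 0 and 20 min at room temperature. Delta was normalized to 5.8 microM ADEP and DMSO/no-enzyme controls.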
TDP1 cell CPT – growth inhibition of DT40 Tdp1-/-;hTDP1 cells with camptothecin (screen for TDP1 inhibitors); hit rate 12% among 420,000; chicken DT40 Tdp1-/-;hTDP1 cells + 20 nM CPT, ATP luminescence, 48 h; Potency, µM (top dose mostly 46.2 µM), for the others: at the highest dose activity change, negative = growth inhibition, actives largely listed as inhibitors; AID 686979; note: % is set by controls: 0 for no effect and ±100 for the full control effect; nearly all actives have a fitted effect of over 55% in size
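Chicken DT40 Tdp1-/- cells complemented with human TDP1, 400 cells/well, exposed to compounds plus 20 nM camptothecin for at least 48 h at 37 C; viability read as ATP content by CellTiter-Glo luminescence.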
* hit, by the source's call; ? = inconclusive; · = no result shown; [ ] = dose if it differs, or a comment. Most compounds without a hit are left out; they make up all but 17% or so of the library. Unless noted, calls come from the whole dose curve; as a rule, active = well fitted curve in the direction sought with a large enough effect; inconclusive = small, poorly fitted or top-dose-only effect, or another doubt; inactive = no such curve, though single readings can be large; an effect the other way counts as inactive or inconclusive. Potency is the fitted concentration of half-maximal effect.

SMILES	TDP1 block	DT40 TDP1 no CPT	ClpP mod	TDP1 cell CPT
CC(C)[C@]12O[C@H]1[C@@H]1O[C@]13[C@]1(O[C@H]1C[C@H]1C4=C(CC[C@@]13C)C(=O)OC4)[C@@H]2O	6.1%	0.153µM*	·	0.121µM*
CCOc1cncc(/C=C/CCNC)c1	3.0%	·	·	·
Oc1ccc2c3c1O[C@H]1c4c(c5ccccc5n4Cc4ccccc4)C[C@]4(O)[C@H](C2)N(CC2CC2)CC[C@@]314	19.5%[56.1 µM]	13.3µM*	·	11.9µM*
Clc1ccc(COC(Cn2ccnc2)c2ccc(Cl)cc2Cl)cc1 (configuration not stated)	10.8%	20.6µM*	1.5%	23.1µM*
CCCCOC1OCN(C2CCCCC2)CC1(C)C (configuration not stated)	·	?	1.1%	-18.6%
CCOC(=O)N1CCN(CC(O)COCCC23CC4CC(CC(C4)C2)C3)CC1 (configuration not stated)	2.2%	29.1µM*	1.2%	11.6µM*
CCCCn1c(=O)c(C(=O)Nc2ccccc2S(N)(=O)=O)c(O)c2ccccc21	1.0%	?	10.3%	?
C=C(C)C(N)=O	16.1%	·	·	·
CC(C)CN(CC(C)C)c1ccc(C=C2C(=O)NC(=S)NC2=O)cc1[N+](=O)[O-]	-2.0%	20.6µM*	3.0%	?
N#Cc1ccc(CN2CC[C@@]3(CCCN(C(=O)Oc4ccccc4)C3)C2)cc1	·	?	·	-1.0%
COC(=O)C1=C(c2ccc3ccccc3c2)C[C@@H]2CC[C@H]1N2C(=O)NCC1CC1	1.0%	9.2µM*	-0.3%	11.6µM*
O=c1[nH]c2ccccc2n1C1CCN(C(CCc2ccccc2)c2nnnn2Cc2ccccc2)CC1 (configuration not stated)	·	2.59µM*	1.1%	2.31µM*
CCCC[C@@H](C)C[C@@H](C)C(=O)N(C)[C@@H](CC(C)C)C(=O)N[C@H](C(=O)N(C)[C@H](C(=O)N1C[C@@H](O)C[C@H]1C(=O)N1C(=O)C=C[C@@H]1C)C(C)C)C(C)OC(C)=O (some centres not stated)	0.1%	0.0065µM*	2.3%	0.0366µM*
COc1ccc(C(=O)C2CCCN(CCc3ccccc3)C2)cc1OC (configuration not stated)	·	18.4µM*	-11.4%	?
CCOP(=O)(OCC)C(Cc1ccc(OC)c(OC)c1)N=C(c1ccccc1)c1ccccc1 (configuration not stated)	·	?	1.0%	?
O=C(Nc1ccc(Br)cc1)c1nn(C23CC4CC(CC(C4)C2)C3)cc1Br	0.0%	14.6µM*	-12.4%	?
Cc1noc(C)c1C(=O)N1CCC[C@@]2(CCN(CC(C)C)C2)C1	·	-12.7%	·	-9.3%
O=C1NCN(c2ccccc2)C12CCN(C(CCc1ccccc1)c1nnnn1-c1ccc3c(c1)OCCO3)CC2 (configuration not stated)	·	-112.7%	-2.3%	?
CO[C@H]1C[C@H](O[C@H]2[C@H](C)O[C@@H](O[C@@H]3/C(C)=C/C[C@@H]4C[C@@H](C[C@]5(C=C[C@H](C)[C@@H](C6CCCCC6)O5)O4)OC(=O)[C@@H]4C=C(C)[C@@H](O)[C@H]5OC/C(=C\C=C\[C@@H]3C)[C@]54O)C[C@@H]2OC)O[C@@H](C)[C@@H]1O	·	4.73µM*	·	2.66µM*
Cn1cc(/C=C2\C(=O)NC(=O)N(c3ccccc3)C2=O)c2ccccc21	·	-11.0%	·	-27.6%
CCN(CC)c1ccc(NC(=O)c2cccc(C)c2)cc1S(=O)(=O)Nc1ccccc1OC	-1.2%	23.1µM*	-9.7%	16.4µM*
CO[C@H](C(=O)[C@@H](O)[C@@H](C)O)C1Cc2cc3cc(O[C@H]4C[C@@H](O[C@H]5C[C@@H](O)[C@H](O)[C@@H](C)O5)[C@@H](O)[C@@H](C)O4)c(C)c(O)c3c(O)c2C(=O)[C@H]1O[C@H]1C[C@@H](O[C@H]2C[C@@H](O[C@H]3C[C@](C)(O)[C@H](O)[C@@H](C)O3)[C@H](O)[C@@H](C)O2)[C@H](O)[C@@H](C)O1 (some centres not stated)	·	0.0841µM*	·	0.075µM*
CCN1CCN(Cc2cc(Br)cc(Br)c2O)CC1	6.8%	16.4µM*	0.9%	?
COc1cc(/C=N/n2cnnc2)ccc1OC(=O)N(C)C	2.3%	-8.9%	-7.6%	-21.3%
CN(C)C(=O)O/N=C(\N)COc1ccc(C(C)(C)C)cc1	2.6%	?	1.6%	20.6µM*
SMILES	TDP1 block	DT40 TDP1 no CPT	ClpP mod	TDP1 cell CPT
C/C=C1/CN2CC[C@]34C(=C(C=O)[C@@H]1C[C@H]23)Nc1c(O)cccc14	11.2%	-14.4%[9.04 µM]	·	-8.0%[9.04 µM]
Cc1ccc(NC(=O)CSc2nc(-c3ccco3)cc(C(F)(F)F)n2)c(C)c1	-1.1%	1.84µM*	-0.4%	1.46µM*
O=C1NC(=O)N(c2ccccc2)C(=O)/C1=C/C=C/c1ccco1	·	4.61µM*	1.7%	4.61µM*
CC1CCC(NC(=O)CN2CCN(S(=O)(=O)c3ccc(Br)s3)CC2)CC1 (configuration not stated)	·	16.4µM*	-3.5%	16.4µM*
COC1C(O)C(C)OC(OC2CCC3(C)C(CCC4C3C(O)CC3(C)C(C5=CC(=O)OC5)CCC43O)C2)C1O (configuration not stated)	·	2.06µM*	-1.3%	1.84µM*
Cc1ccc(-n2nc3c(N4CCC(C(=O)NCCc5ccccc5)CC4)nnc(C)c3c2C)cc1	-2.8%	5.8µM*	?	4.61µM*
CCn1c(C)[n+](CC(O)COCC2CC=CCC2)c2ccccc21 (configuration not stated)	5.0%	23.1µM*	-0.8%	20.6µM*
Cc1cc(N2CCCCC2)nc2ccc(NC(=O)/C=C/c3ccc(OC(C)C)cc3)cc12	11.8%	7.31µM*	-4.6%	9.2µM*
COc1ccccc1CCNCc1ccc(OC)c(OC)c1OC	2.5%	11.6µM*	-0.2%	25.9µM*
CCN1/C(=C/C=C/C2=[N+](CC)c3ccccc3C2(C)C)C(C)(C)c2ccccc21	·	0.13µM*	-2.0%	0.146µM*
ClC(Br)Br	-3.7%	·	·	·
c1ccc(C2(N3CCCC3)CCCCC2)cc1	6.2%	18.8µM*	·	?
COC(=O)C1=C(c2cccc(OCc3ccccc3)c2)C[C@@H]2CC[C@H]1N2C(=O)NCCOc1ccccc1Cl	-0.1%	23.1µM*	-4.3%	?
COC(=O)c1ccccc1-n1c(C)nc2ccccc2c1=O	-1.7%	?	0.4%	-26.0%
CC(Cc1ccccc1)NCc1ccccc1Cl (configuration not stated)	-2.1%	?	·	?
CCCCN1C(=O)NC(=O)C2(Cc3c(nc4ccccn4c3=O)N3CCc4ccccc4C32)C1=O (configuration not stated)	6.0%	-15.2%	-6.2%	-19.5%
CN(C)C(=O)Oc1cccc(NC(=O)N2CCOCC2)c1	-1.2%	-3.4%	-0.4%	-19.1%
CN1C(=O)N(C)C(=O)C(NS(=O)(=O)c2ccc(N)cc2)(c2ccccc2)C1=O	·	-4.0%	2.0%	-1.0%
NC(=O)CF	8.2%	·	·	·
CC(=O)OC1CC(OC2C(O)CC(OC3C(O)CC(OC4CCC5(C)C(CCC6C5CC(O)C5(C)C(C7=CC(=O)OC7)CCC65O)C4)OC3C)OC2C)OC(C)C1OC1OC(CO)C(O)C(O)C1O (configuration not stated)	9.5%	0.651µM*	1.0%	1.3µM*
CCOc1ccccc1-n1c(O)c(C=NCc2ccc3c(c2)OCO3)c(=O)[nH]c1=O	-1.9%	3.0%	1.2%	-17.1%
COc1cc2c3cc1Oc1c(OC)c(OC)cc4c1C(Cc1cccc(c1)Oc1ccc(c(O)c1)CC3N(C)CC2)N(C)CC4 (configuration not stated)	10.2%[56.1 µM]	0.4%	·	2.3%
CC[C@]12C=CCN3CC[C@@]4(c5ccc(OC)cc5N(C)[C@H]4[C@@](O)(C(=O)OC)[C@@H]1OC(C)=O)C32 (some centres not stated)	11.5%	·	·	·
